From PubChem BioAssay AID504329 (Southern Research Specialized Biocontainment Screening …, 2011) come the findings set out here.

Values joined by “and” are separate entries in the source; they are usually repeats but may differ in a detail not shown here. Identical values can stand only once. Hit rate of the full screen: of about 340,000 compounds, about 1,000 (0.29%) were called active. Only a sample is shown. Entries with a potency or affinity are not part of this list. Unmarked numbers belong to inactive results. Rule as the data show it: inconclusive = inhibition above about 27% without an active follow-up result; inactive = below that.

The assay in a line: NS1A inhibition, H1N1 influenza, cell based functional assay (AID 504329). The note with it: percent inhibition, at 12.5 µM, stronger effect = higher value.
As for `O=C(CN1CCN(S(=O)(=O)c2ccc(Br)cc2)CC1)N/N=C/c1cc([N+](=O)[O-])ccc1Cl`, the inhibition was -0.7%.

Regarding `O=C(Oc1cccc(F)c1)c1ccc2c(=O)n3c(nc2c1)CCC3`, the inhibition was 3.05%.

For the molecule `N#CCO/N=C/C(=O)Nc1ccc(F)cc1F`, the inhibition is -11.8%.

`CCOC(=O)C1=C(C)Nc2ncnn2C1c1ccc(N(C)C)cc1` (stereo unspecified): the inhibition is 6.88% and -12.7%.

As to `O=C(O)c1ccc(Nc2nc(-c3ccccc3)nc3ccccc23)cc1`, the inhibition is -15.2%.

With `Cc1ccc2nc(-c3ccc(NC(=O)COC(=O)c4ccco4)cc3)sc2c1`, the inhibition is -4.32%.

On to `COc1ccc(N(CC(=O)NC2CCCCC2)S(=O)(=O)c2cccnc2)cc1`, for which the inhibition was -1.53%.

With `CC(C)n1cnnc1SCC(=O)NC(=O)c1ccccc1`, the inhibition was -13.7%.

`O=C(CSc1nc(=O)n(CCCN2CCOCC2)c2c1CCC2)Nc1ccc(F)cc1F`: the inhibition was 0.02%.

In the case of `CCOC(=O)c1cnc(N2CCN(c3ccccc3)CC2)[nH]c1=O`, the inhibition was -0.51%.

For the molecule `CCOC(=O)c1cnc(Cc2ccccc2)[nH]c1=O`, the inhibition was -2.72%.

For `O=C(c1cccc(N2C(=O)C3C4C=CC(C4)C3C2=O)c1)N1CCN(c2ccc(F)cc2)CC1` (stereo unspecified), the inhibition is -2.51%.

In the case of `COC(=O)c1ccc(NC(=S)N2CCC(C(N)=O)CC2)cc1`, the inhibition was -11.5%.

For the molecule `O=C(O)c1ccccc1C(=O)O`, the inhibition is 3.33%.

Take `O=C(O)c1ccccc1P(=O)(c1ccccc1)c1ccccc1`: the inhibition is 7.4%.

Regarding `O=C(NCc1ccco1)/C(=C/c1ccc([N+](=O)[O-])cc1)NC(=O)c1ccco1`, the inhibition was -2.93%.

As to `Cc1ccc(CN2CCN(Cc3cn(C(C)C)c4ccccc34)CC2CCO)o1` (stereo unspecified), the inhibition was 14.6%.

As for `Cc1sc2nc(SCC(=O)Nc3cccc(C(=O)O)c3)[nH]c(=O)c2c1C`, the inhibition was -8.26%.

Consider `CCOC(=O)C1CCN(C(=O)CCNS(=O)(=O)c2cc(Br)cnc2N)CC1`, for which the inhibition was -2.4%.

As to `CCOC(=O)C1=C(C)N=c2s/c(=C/c3cccc([N+](=O)[O-])c3O)c(=O)n2C1c1ccc(OC)cc1OC` (stereo unspecified), the inhibition was 22.2%.

In the case of `CCOC(=O)C1=C(C)N=c2s/c(=C/c3cccc([N+](=O)[O-])c3O)c(=O)n2C1c1cc(OC)c(OC)c(OC)c1` (stereo unspecified), the inhibition is 20.1%.

Consider `CCc1ccc(C(=O)C(C)OC(=O)CNS(=O)(=O)c2ccc(C)cc2)cc1` (stereo unspecified), for which the inhibition was -0.69%.

As to `COc1ccc(C=C2C(=O)c3ccccc3C2=O)cc1O`, the inhibition is 16.6%.

`COc1cc(C=C2C(=O)c3ccccc3C2=O)ccc1O`: the inhibition is -20.5%.

As for `CCn1c(C)nc2cc(C(=O)NN=Cc3ccccc3OC(F)F)ccc21`, the inhibition is -6.28%.

With `CCCN1CCC(=O)N(CCOc2ccccc2)CC1`, the inhibition is -8.48%.

On to `CC(C)CN1CCC(=O)N(CCOc2ccccc2)CC1`, for which the inhibition was 2.95%.

For the molecule `Cc1ccc(-n2c(O)c(C=NC3CCS(=O)(=O)C3)c3ccccc3c2=O)c(C)c1` (stereo unspecified), the inhibition was 9.46%.

In the case of `O=C(CSc1ccc(-c2ccccn2)nn1)c1ccc([N+](=O)[O-])cc1`, the inhibition is 27.3%.

In the case of `c1ccc(CSc2ccc(-c3ccccn3)nn2)cc1`, the inhibition is -2.51%.

Consider `c1ccc(CSc2ccc(-c3cccnc3)nn2)nc1`, for which the inhibition was -9.97%.

With `Clc1ccc(-c2ccc(SCc3ccccn3)nn2)cc1`, the inhibition is 0.43%.

Regarding `O=C(CSc1ccc(-c2ccccn2)nn1)c1ccc(F)cc1`, the inhibition was -9.8%.

With `c1cncc(CSc2ccc(-c3cccnc3)nn2)c1`, the inhibition was 0.64%.

On to `Cc1onc(-c2ccc(Cl)cc2Cl)c1-c1csc(N/N=C/c2ccccc2)n1`, for which the inhibition is -21.5%.

As to `CN(C(=O)c1ccc(NC(=O)Cc2cccc(NC(=O)C3CCCN(C(=O)C4CCCCC4)C3)c2)cc1)C1CCCC1` (stereo unspecified), the inhibition was -1.36%.

Regarding `CCS(=O)(=O)N1CCN(S(=O)(=O)c2ccc(S(=O)(=O)NC3CC3)cc2)CC1`, the inhibition was 7.16%.

`Cc1ccc(NC(=O)COc2ccc(C(=O)c3ccccc3)cc2)c(O)c1`: the inhibition was 8.15%.

Take `CCNC(=S)N1CCN(c2ccccc2OCC)CC1`: the inhibition is 0.76%.

Consider `Cc1ccc(CN2CCNC(=O)C2CC(=O)NCCCn2ncc3ccccc32)o1` (stereo unspecified), for which the inhibition is -1.25%.

As to `CCO[C@H]1OC(C(=O)N2CCN(Cc3ccc4c(c3)OCO4)CC2)=C[C@@H](C2CCCCC2)[C@@H]1CCCO`, the inhibition was 8.35%.

Take `CC(C)N(Cc1nc(-c2ccc(Cl)cc2)no1)Cc1nccn1C`: the inhibition was -7.64%.

Regarding `CCOC(=S)SCc1cn2cccc(C)c2n1`, the inhibition was 4.77%.

Turning to `CNc1ccc(Oc2nc([N+](=O)[O-])nn2C)cc1`, the inhibition was -2.73%.

With `Fc1ccc(/C=N/n2cnn(Cc3ccccc3Cl)c2=S)cc1`, the inhibition is -7.06%.

On to `O=C(CCCc1ccccc1)Nc1nncs1`, for which the inhibition is 0.92%.

For the molecule `O=S(=O)(NCC1COc2ccccc2O1)c1ccc2ccccc2c1` (stereo unspecified), the inhibition is 1.74%.

In the case of `Cn1c(/C(C#N)=C(\O)c2cccc(F)c2)nc2ccccc21`, the inhibition was 0.62%.

Regarding `Cc1nc2sccn2c(=O)c1S(=O)(=O)N1CCN(c2cccc(C(F)(F)F)c2)CC1`, the inhibition is 3.59%.

Take `CCN1CCCC1CNC(=O)c1ccc2c(c1)NC(=O)/C(=C\c1ccc(C)cc1)S2` (stereo unspecified): the inhibition was 21.9%.

`COc1ccc(/C=C2/Sc3ccc(C(=O)NCCCN4CCOCC4)cc3NC2=O)cc1OC`: the inhibition is 9.94%.

`O=C(NCC1CCCN1S(=O)(=O)c1cccs1)c1ccccc1F` (stereo unspecified): the inhibition is -4.78%.

For `CC(=O)Nc1ccc(S(=O)(=O)N2CCN(c3ccc(C)c(Cl)c3)CC2)cc1`, the inhibition is -15.9%.

On to `CN=c1c([N+](=O)[O-])nn(-c2ccc3c(c2)OCCO3)n1O`, for which the inhibition is 2.75%.

On to `O=[N+]([O-])c1nn(-c2ccc3c(c2)OCCO3)n(O)c1=NC1CCCCC1`, for which the inhibition was 9.84%.

Take `O=[N+]([O-])c1nn(-c2ccc3c(c2)OCCO3)n(O)c1=NC1CCCC1`: the inhibition was 15.3%.

Consider `O=[N+]([O-])c1nn(-c2ccccc2)[n+]([O-])c1N1CCN(c2ccccc2)CC1`, for which the inhibition is 0.82%.

With `C/C=C(\C)CN1CCN(c2ccccc2)CC1`, the inhibition was -6.09%.

Consider `COc1cccc2c(Cl)c(CC=C(Cl)Cl)c(C)nc12`, for which the inhibition was 8.95%.

Turning to `CCN(CC)CC(O)Cn1c(C)c(-c2ccccc2)c2cc([N+](=O)[O-])ccc21` (stereo unspecified), the inhibition is 27.4%.

Consider `O=[N+]([O-])c1ccc(-[n+]2c(-c3ccccc3)cc(-c3ccccc3)cc2-c2ccccc2)cc1`, for which the inhibition was 0.94%.

As for `CC(C)n1c2ccccc2c2cc([N+](=O)[O-])ccc21`, the inhibition was 3.2%.

As to `O=[N+]([O-])c1ccc2c(c1)c(-c1ccccc1)nc1nncn12`, the inhibition is -1.91%.

Regarding `COc1ccc(S(=O)(=O)Nc2ccc3c(c2)C(=O)N([C@H](C)CO)C[C@H](C)[C@@H](CN(C)C(=O)Nc2ccccc2)O3)cc1`, the inhibition is 6.6%.

On to `COc1ccc(Nc2nc3c([nH]2)c(=O)[nH]c(=O)n3C)cc1`, for which the inhibition is -6.85%.

Take `O=C(CN1C(=O)NC2(CCOc3ccccc32)C1=O)NCCc1ccc(F)cc1` (stereo unspecified): the inhibition is -8.82%.

Regarding `N#CCCN1CCN(C2=NC(=O)/C(=C\c3cccs3)S2)CC1`, the inhibition was 8.67%.

In the case of `CCOC(=O)c1ccccc1NC(=O)/C=C/c1cc(OC)c(OC)c(OC)c1`, the inhibition was -4.73%.

Turning to `COc1cccc([C@@H]2CC=C(C(=O)O)[C@H](c3ccc(Br)cc3)N2S(=O)(=O)c2ccc(C)cc2)c1`, the inhibition is -4.53%.

For `CN(N=Nc1ccc([N+](=O)[O-])cc1)c1ccccc1`, the inhibition is 8.69%.

Turning to `CCCCN(C)c1ccc([N+](=O)[O-])cc1`, the inhibition was 11.8%.

With `Cc1ccc(CSC2=NCCN2C(=O)c2ccc([N+](=O)[O-])cc2)cc1`, the inhibition was 5.18%.

Take `COc1ccc([C@@H]2CC=C(C(=O)O)[C@H](c3ccccc3)N2S(=O)(=O)c2ccccc2C)cc1`: the inhibition was -3.46%.

For the molecule `COc1ccc(/C=N/S(=O)(=O)c2cccs2)cc1`, the inhibition is 4.61%.

Turning to `COc1ccc(-c2nsc3c(SCc4ccccc4)ncnc23)cc1`, the inhibition is -10.6%.

Take `O=c1cc2oc3cc(O)c(O)cc3c(-c3ccccc3O)c-2cc1O`: the inhibition is 4.83%.

For `Cc1cc2oc(=O)cc(-c3cc4ccccc4o3)c2cc1O`, the inhibition was -6.82%.

As for `Cc1ccccc1-c1cc(=O)c2c(O)cccc2o1`, the inhibition is -13.3%.

For `O=c1cc2oc3cc(O)c(O)cc3c(-c3ccccc3[N+](=O)[O-])c-2cc1O`, the inhibition was 20.1%.

As to `COc1cc(-c2cc(=O)c3ccccc3o2)ccc1O`, the inhibition is -19%.

Consider `COc1c(O)cc2oc(-c3ccc(O)c(O)c3)cc(=O)c2c1O`, for which the inhibition was 2.55%.

For the molecule `COc1ccc2c(=O)cc(-c3ccccc3F)oc2c1`, the inhibition was -4.71%.

With `COc1ccc(OC)c(-c2oc3ccccc3c(=O)c2O)c1`, the inhibition is -8.28%.

Take `CCCC(OC(=O)CC1Sc2ccccc2NC1=O)C(=O)NCc1ccco1` (stereo unspecified): the inhibition was 4.36%.

As for `N#Cc1cc(-c2ccccc2)oc1NC(=O)c1ccccc1`, the inhibition was 0.56%.

For `COc1ccc(N2CCN(C(=O)c3ccc(S(=O)(=O)NCc4ccco4)cc3)CC2)cc1`, the inhibition was 6.25%.

`COc1cccc(N=Nc2ccc3cccnc3c2O)c1`: the inhibition was 6.02%.

As for `COc1ccc(N=Nc2ccc3ccccc3c2)c(O)c1`, the inhibition is 25.1%.

Consider `Cc1ccc(C(=O)NNC(=O)c2ccc3ccccc3c2O)cc1`, for which the inhibition was -5%.

`Cc1ccc(N=Nc2[nH]c3ccccc3c2O)cc1`: the inhibition was -4.85%.

Take `CCOn1c(=O)c(-c2ccc(F)cc2)[n+]([O-])c2ccccc21`: the inhibition was -9.53%.
